The record followed here is PubChem BioAssay AID624330 (Southern Research Specialized Biocontainment Screening …, 2012).

SMILES strings stand for the structures. Out of some 340,000 compounds screened, about 2,100 (0.62%) were called active.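 The calls were made as follows: active = first-screen hits whose inhibition reached a set limit at any dose in the follow-up dose series; inconclusive = inhibition above the set first-screen limit but never retested; inactive = the rest.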 Only a sample is shown. Potency and affinity values are given separately.

Chain of Rac GTPase-activating protein 1 (Homo sapiens) (Q9H0H5 whole entry, looked up): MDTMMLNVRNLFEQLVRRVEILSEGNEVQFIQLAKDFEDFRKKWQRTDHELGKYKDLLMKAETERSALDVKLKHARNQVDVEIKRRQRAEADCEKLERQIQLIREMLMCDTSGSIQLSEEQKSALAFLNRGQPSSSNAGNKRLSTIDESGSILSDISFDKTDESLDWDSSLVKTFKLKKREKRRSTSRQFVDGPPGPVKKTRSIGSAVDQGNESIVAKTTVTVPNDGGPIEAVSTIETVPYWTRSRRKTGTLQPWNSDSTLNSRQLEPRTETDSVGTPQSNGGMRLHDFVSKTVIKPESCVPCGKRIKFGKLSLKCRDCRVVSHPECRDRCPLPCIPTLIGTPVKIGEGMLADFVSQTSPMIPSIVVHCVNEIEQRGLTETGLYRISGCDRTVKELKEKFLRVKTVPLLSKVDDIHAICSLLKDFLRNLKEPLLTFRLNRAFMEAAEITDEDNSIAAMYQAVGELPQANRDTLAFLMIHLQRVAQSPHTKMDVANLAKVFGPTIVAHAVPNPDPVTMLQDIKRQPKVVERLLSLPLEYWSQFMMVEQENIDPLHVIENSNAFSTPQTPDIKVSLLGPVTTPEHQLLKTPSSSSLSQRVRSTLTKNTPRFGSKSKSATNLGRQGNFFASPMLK

The assay has as its target Rac GTPase-activating protein 1 (Homo sapiens) (UniProt Q9H0H5). In words: blockers of MgcRacGAP-driven Rac1 GTP hydrolysis – biochemical, ADP Hunter fluorescence, primary and confirmatory, confirmation (AID 624330).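 Also: fluorescence reports GDP produced by GAP-driven GTP hydrolysis.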 The settings on record: MgcRacGAP-stimulated Rac1 GTP hydrolysis, at 30 µM, active compounds read high, GST-tagged Rac1 F28L mutant substrate.
As for `CC[C@]12c3[nH]c4ccc(Cl)cc4c3CCN1C(=O)[C@@H](CC(=O)NCc1ccco1)C[C@@H]2C(=O)N1CCN(C(=O)C2CC2)CC1`, the inhibition was 9.23% (inactive).

In the case of `CC12CCC(=O)N1C(C(=O)N1CCN(S(=O)(=O)c3ccccc3F)CC1)CS2` (configuration not stated), the inhibition is 2.86% (inactive).

For `CCOC(=O)c1ccc2c(c1)nc(-c1ccc(F)cc1)c1nccn12`, the inhibition is 0.78% (inactive).

As for `COc1ccc(CN2CCOCCOCCOCCOCCOCC2)cc1`, the inhibition is 12.1% (inactive).

On to `CCC(=O)Nc1cccc(NC(=O)CN2CCN(c3ccccc3OC)CC2)c1`, for which the inhibition is 9.77% (inactive).

In the case of `Cc1ccc(C2(C)NC(=O)N(CC(=O)N(c3ccccc3)C3CCS(=O)(=O)C3)C2=O)cc1` (configuration not stated), the inhibition is -6.22% (inactive).

Turning to `CCN(CC)S(=O)(=O)c1cccc(C(=O)NN2Cc3ccccc3C2=N)c1`, the inhibition was -4.56% (inactive).

For `C=CCn1c(SCC(=O)NNC(=O)Nc2ccc(C)cc2)nnc1-c1ccccc1`, the inhibition was 1.01% (inactive).

For the compound `CCn1c(SCC(=O)Nc2cc(C)on2)nnc1-c1cccc(C)c1`, the inhibition was 7.99% (inactive).

On to `C=CCn1c(SCC(=O)Nc2ccc3c(c2)OCO3)nnc1-c1ccccc1`, for which the inhibition is 6.23% (inactive).

Regarding `CCn1c(SCC(=O)Nc2ccc(C)cc2)nnc1-c1ccc(O)cc1`, the inhibition is 5.22% (inactive).

For `Cc1csc(=O)n1CCC(=O)OCC(=O)Nc1ccc(Cl)cn1`, the inhibition was 4.45% (inactive).

Regarding `CCOc1ccc(S(=O)(=O)N/N=C(\C)C2CCCCC2)cc1`, the inhibition is 3.81% (inactive).

Take `CCCCOc1ccc(/C=N/NC(=O)c2csc(C)c2C)cc1`: the inhibition is 16.6% (inactive).

For the compound `COc1cccc(-n2nnc3c(=O)n(CC(=O)N4CCC(C)CC4)cnc32)c1`, the inhibition is 11.4% (inactive).

Take `CCOc1ncccc1C(=O)OCC(=O)NCc1ccccc1`: the inhibition is 5.95% (inactive).

For the compound `O=C(CN1CCCCC1)Nc1ccccc1-c1ccccc1`, the inhibition was 6.84% (inactive).

On to `O=C(CN1CCN(C2CCCCC2)CC1)Nc1cccc2ccccc12`, for which the inhibition is 15.3% (inactive).

As to `Cc1cc(C)cc(OCC(=O)N2CCN(c3ncccn3)CC2)c1`, the inhibition was 1.56% (inactive).

Turning to `Cc1ccc(OC(=O)COc2ccccc2C)cc1`, the inhibition was 9.41% (inactive).

Regarding `Cc1cccc(OCC(=O)Oc2ccc(Cl)cc2)c1`, the inhibition was 14.7% (inactive).

As for `Cc1ccc(OCC(=O)Oc2ccc(C(C)C)cc2)cc1`, the inhibition was 15.2% (inactive).

Take `COc1ccc(CC(=O)Oc2cc(C)ccc2C)cc1`: the inhibition was 4.1% (inactive).

As to `COc1ccc(N(C(=O)COc2cccc(C)c2)S(=O)(=O)c2ccc(C)cc2)cc1`, the inhibition is 7.24% (inactive).

With `COc1ccc(OC(=O)COc2ccc(Cl)cc2)cc1`, the inhibition was 10.7% (inactive).

Consider `Cc1ccc(C(=O)C[n+]2ccc(-c3nnc4n3CCC4)cc2)cc1`, for which the inhibition was -12.9% (inactive).

Consider `CN(C(=O)CSc1nnc(-c2ccccc2F)n1N)C1CCCCC1`, for which the inhibition was 4.13% (inactive).

For `Cc1noc(C)c1NC(=O)NCCN1CCN(Cc2ccccc2)CC1`, the inhibition is 11.3% (inactive).

For the compound `CCOc1ccc2[nH]c(=O)c(CN(CCN3CCCC3)C(=S)Nc3ccccc3OC)cc2c1`, the inhibition is 3.77% (inactive).

Turning to `C=CCc1ccccc1OCC(=O)N/N=C/c1ccc(OC(C)=O)cc1OC(C)=O`, the inhibition was -0.28% (inactive).

With `C1=CC2=NC34CCCCC3CC3=C(CCCC3)N4C2=CC1=NC1CCCCC1` (configuration not stated), the inhibition was 11.1% (inactive).

Consider `CCOc1ccc(NC(=O)NC2CCCc3ccccc32)cc1` (configuration not stated), for which the inhibition was 13.3% (inactive).

On to `COc1ccc(CNC2CCCc3ccccc32)cc1OC` (configuration not stated), for which the inhibition was 6.79% (inactive).

Consider `CCOc1ccc(N=Nc2ccc(O)c3ncccc23)cc1`, for which the inhibition is 5.89% (inactive).

On to `CCOc1ccc2[nH]c3ncccc3c(=O)c2c1`, for which the inhibition was 3.15% (inactive).

Turning to `COc1cc(/C=N/NC(=O)c2cc(C)oc2C)ccc1OCc1ccccc1`, the inhibition is 5.24% (inactive).

In the case of `COc1ccc(/C=N/NC(=O)c2cc(C)oc2C)cc1OCc1ccccc1`, the inhibition is 11.1% (inactive).

Turning to `COc1cc(/C=N/NC(=O)c2cc(C)oc2C)cc(OC)c1OC`, the inhibition was -1.5% (inactive).

Regarding `COc1ccc(/C=N/NC(=O)c2cc(C)oc2C)cc1OC`, the inhibition was 3.85% (inactive).

On to `COc1ccc(/C=N/NC(=O)c2ccoc2C)cc1OC`, for which the inhibition is 6.81% (inactive).

On to `COc1cc(/C=N/NC(=O)c2ccoc2C)cc(OC)c1O`, for which the inhibition is 21.6% (inactive).

As for `Cc1ccc(S(=O)(=O)N2CCN(C(=O)c3ccco3)CC2)c(C)c1`, the inhibition was 6.61% (inactive).

Consider `CC(=O)Nc1ccc(S(=O)(=O)N2CCCC3CCCCC32)cc1` (configuration not stated), for which the inhibition was 2.55% (inactive).

`COCCCNC(=O)CC1C[C@H](C(=O)N2CCOCC2)[C@@]2(CCC3CCCC3)c3[nH]c4ccc(OC)cc4c3CCN2C1=O` (some centres not stated): the inhibition was 3.79% (inactive).

For the compound `O=C(NC1CCN(Cc2ccc(Cl)cc2Cl)CC1)c1ccccc1`, the inhibition is 5.03% (inactive).

With `Cn1c(C(=O)N2CCCC(Nc3ccc(F)cc3)C2)cc2ccccc21` (configuration not stated), the inhibition is -8.53% (inactive).

`O=C(O)c1cccc(S(=O)(=O)Nc2ccccc2C(=O)NCCc2ccccc2)c1`: the inhibition was 4.14% (inactive).

For the compound `COc1cccc(CNCc2ccc3c(c2)OCO3)c1`, the inhibition is 31.8% (inactive).

Take `COc1cc(C(=O)NCCc2ccc3c(c2)OCO3)cc(OC)c1OC`: the inhibition is -4.93% (inactive).

Turning to `COc1cc(CC(=O)NCc2ccc3c(c2)OCO3)cc(OC)c1OC`, the inhibition was 4.17% (inactive).

For `Fc1cccc(CNCc2ccc3c(c2)OCO3)c1`, the inhibition is 3.78% (inactive).

For `CC1(C)CC(=O)C=C(c2cccc(OC(=O)c3ccc(-c4ccccc4)cc3)c2)C1=O`, the inhibition was 11.9% (inactive).

On to `CCOc1ccc(NC(=O)CN2CCN(c3ccc(F)cc3)CC2)cc1S(=O)(=O)N1CCCC1`, for which the inhibition was 10.6% (inactive).

On to `CN(CC(O)COc1ccc(S(=O)(=O)N2CCOCC2)cc1)C1CCCCC1` (configuration not stated), for which the inhibition is 10.6% (inactive).

Regarding `O=C(CSc1nnnn1Cc1ccccc1)Nc1cccc(F)c1`, the inhibition was 8.78% (inactive).

As to `Nc1ccc(C(=O)C(=O)c2ccc(N)cc2)cc1`, the inhibition is 6.66% (inactive).

In the case of `N=C(N)c1ccc(N)cc1`, the inhibition is 10.7% (inactive).

For the compound `CC(NC(=O)COc1cccc(Br)c1)C(=O)O` (configuration not stated), the inhibition was 3.37% (inactive).

Turning to `CCc1sc(C(=O)Nc2ccc(N3CCOCC3)cc2)cc1C`, the inhibition was 9.93% (inactive).

As to `CN1C(=S)SC(N(O)C=C2C=CC(=O)C=C2)C1(C)C` (configuration not stated), the inhibition was 24.5% (inactive).

Regarding `CCOC(=O)/C(C#N)=C\C=C1C=CN(C)C=C1`, the inhibition is 10.4% (inactive).

For the compound `COc1ccc(C(CNC(=O)c2ccc(NS(=O)(=O)c3ccc4c(c3)OCCO4)cc2)N(C)C)cc1` (configuration not stated), the inhibition is -0.2% (inactive).

One may read the inhibition as the drop in the measured response relative to a control, in per cent.
